Reference: article PMC4336329 (PLoS ONE, 2015)
About 14,000 (4.5%) of roughly 310,000 compounds showed an effect of 50% or more. The effect is printed as a negative number. For the sample, strong results were picked, then their nearest neighbours and some compounds at random.

Target: human ether-à-go-go-related gene (hERG) potassium channel (human, UniProt Q12809)
Assay: primary screen, population patch clamp on CHO cells stably expressing hERG; higher = less effect of the substance
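Further: peak tail current of the secondary pulse compared with the same well before compound.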

human ether-à-go-go-related gene (hERG) potassium channel, sequence (Q12809 whole entry, looked up): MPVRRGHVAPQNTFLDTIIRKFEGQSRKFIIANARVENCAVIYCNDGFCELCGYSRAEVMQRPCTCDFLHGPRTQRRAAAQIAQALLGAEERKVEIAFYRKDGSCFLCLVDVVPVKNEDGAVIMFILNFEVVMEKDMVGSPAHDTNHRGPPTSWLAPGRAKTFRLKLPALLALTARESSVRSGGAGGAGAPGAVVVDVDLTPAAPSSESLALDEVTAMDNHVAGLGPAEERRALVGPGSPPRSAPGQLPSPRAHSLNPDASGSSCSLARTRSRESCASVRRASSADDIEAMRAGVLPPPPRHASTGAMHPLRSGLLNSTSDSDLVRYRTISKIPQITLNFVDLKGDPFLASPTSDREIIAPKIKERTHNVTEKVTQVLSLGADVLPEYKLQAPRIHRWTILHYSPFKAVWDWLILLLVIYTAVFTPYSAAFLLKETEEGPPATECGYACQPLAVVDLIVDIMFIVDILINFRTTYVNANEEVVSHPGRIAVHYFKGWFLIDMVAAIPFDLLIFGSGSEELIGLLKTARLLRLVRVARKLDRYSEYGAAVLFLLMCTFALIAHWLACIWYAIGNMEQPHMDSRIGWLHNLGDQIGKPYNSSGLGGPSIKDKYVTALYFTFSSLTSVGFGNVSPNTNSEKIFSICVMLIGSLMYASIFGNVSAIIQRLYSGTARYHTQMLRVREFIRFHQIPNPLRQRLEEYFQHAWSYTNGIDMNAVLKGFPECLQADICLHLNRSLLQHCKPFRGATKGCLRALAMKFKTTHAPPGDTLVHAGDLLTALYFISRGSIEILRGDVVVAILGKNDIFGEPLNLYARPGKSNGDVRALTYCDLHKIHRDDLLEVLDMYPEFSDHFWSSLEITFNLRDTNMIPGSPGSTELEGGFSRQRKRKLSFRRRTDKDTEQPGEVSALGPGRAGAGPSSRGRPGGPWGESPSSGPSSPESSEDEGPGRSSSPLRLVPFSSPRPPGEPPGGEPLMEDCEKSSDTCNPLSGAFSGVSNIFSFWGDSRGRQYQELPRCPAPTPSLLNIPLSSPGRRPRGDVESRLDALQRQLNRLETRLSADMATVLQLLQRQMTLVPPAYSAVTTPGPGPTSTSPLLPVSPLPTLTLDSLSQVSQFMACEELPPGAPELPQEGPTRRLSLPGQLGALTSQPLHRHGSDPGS

| Structure (SMILES) | hERG current change (%, negative = inhibition) at 10uM [%] |
| --- | --- |
| CCN(CC)c1ncc(C#N)c(N)n1 | 8.37 |
| O=C(CN1CCOCC1)NN=C(c1ccccc1)c1ccccc1 | 20.8 |
| CC(C)c1ccc(S(=O)(=O)N2CCC(C(=O)N3CCC3)CC2)cc1 | -9.72 |
| O=C(c1ccc(C(F)(F)F)cc1)C1CCCN(Cc2ccc(CO)o2)C1 (centres unmarked) | -24.6 |
| CC(Cl)C(=O)Nc1cc(C(F)(F)F)ccc1N1CCOCC1 (centres unmarked) | 2.38 |
| CC(C)Cn1c(O)c2ccc(C(=O)N=NC(=O)c3cccnc3)cc2c1O | 17 |
| COc1ccc(CNCCC(c2ccccc2)c2ccc(OC(C)C)cc2)cc1OC (centres unmarked) | -69.7 |
| CC(=O)C1C(c2ccc3ncccc3c2)NC(=O)NC1(O)C(F)(F)F (centres unmarked) | 10.9 |
| CCOC(=O)/C(C#N)=C/c1ccc(N2CCCCC2)cc1 | -60.9 |
| O=C(Nc1ccc(Cl)cc1F)C1CC1c1ccccc1 (centres unmarked) | 12.6 |
| CC1CC(C)CN(CCCNC(=O)c2cc3c(s2)-c2ccccc2OC3)C1 (centres unmarked) | -70.2 |
| CC(=O)c1c(C)n(Cc2ccccc2)c2ccc(O)cc12 | 12.8 |
| CCC(C(=O)NC(C)(C)C)N(Cc1ccco1)C(=O)CNS(=O)(=O)c1ccc(OC)cc1 (centres unmarked) | 7.49 |
| COc1cccc(CN2CCc3ccc(NC(=O)CCc4ccc(C)cc4)cc3C2)c1O | -52.2 |
| Cc1cc(NC(=O)CCCC(=O)OCC(F)(F)C(F)F)cc(C)c1C(=O)O | 20.1 |
| CC(=O)N1CCC(C(=O)N2CCN(S(=O)(=O)c3ccc(F)cc3)CC2)CC1 | -1.33 |
| COC(=O)C1=C(c2ccc(S(C)(=O)=O)cc2)C[C@@H]2CC[C@H]1N2C(=O)NCc1ccc(C(F)(F)F)cc1 | -59.3 |
| COc1ccc2[nH]cc(C(=O)CN(C)C)c2c1 | 9.06 |
| Cc1ccc(C(=O)c2cc([N+](=O)[O-])ccc2N2CCCCC2)cc1 | -5.08 |
| Cc1cc(-c2onc(C)c2C(=O)Oc2ccc(Cl)cc2)no1 | -2.56 |
| CCOC(=O)C1(CCOc2ccccc2)CCN(Cc2cc(OC)ccc2OC)CC1 | -73.2 |
| CN1CCN(c2ccc(S(=O)(=O)N3CCOCC3)cc2NC(=O)CC(C)(C)C)CC1 | 8.55 |

| Structure (SMILES) | hERG current change (%, negative = inhibition) at 10uM [%] |
| --- | --- |
| COc1ccc(NC(=O)CSCC(=O)N(C)CC(=O)Nc2ccc(Cl)c(C(F)(F)F)c2)cc1 | -68.6 |
| CCOc1ccc(C(=O)Nc2cccc3nsnc23)cc1[N+](=O)[O-] | 5.23 |
| CC1=C(C(=O)NC2CC(C)(C)Cc3c2cnn3-c2ccc(C)cc2)OCCO1 (centres unmarked) | 3.64 |
| CCOC(=O)C1(Cc2cccc(F)c2)CCN(CCCn2cccn2)CC1 | -74.6 |
| Cc1ccc(N2C(=O)C3C4CC(=O)C(c5ccccc54)C3C2=O)cc1 (centres unmarked) | 2.69 |
| COc1ccccc1CNC(=O)C(C)n1nc(C)c2c(C)n(-c3ccccc3)nc2c1=O (centres unmarked) | -0.0415 |
| O=C1C2=C(CCCC2)C(=O)N1CNc1ccccc1 | 16.3 |
| CC1Cc2ccccc2N1c1ncnc2nc[nH]c12 (centres unmarked) | -6.58 |
| O=C(Nc1ccccc1C(=O)NCC1CCCO1)c1ccc(Cl)cc1 (centres unmarked) | -34.8 |
| CCOC(=O)N1CCN(Cc2nc(N)nc(Nc3ccc(OC)cc3)n2)CC1 | -62.4 |
| CCOc1ccccc1NC(=O)c1cc(SC)ccc1Cl | 50.4 |
| O=C(NC1CCCCC1)c1ccc(S(=O)(=O)N2CCCCC2)cc1 | -6.43 |
| Cc1noc(C)c1CSCC(=O)N(CCC(C)C)c1c(N)n(Cc2ccccc2)c(=O)[nH]c1=O | 21.4 |
| CCn1c(SCC(=O)N2CCCCC2)nc2c1c(=O)n(C)c(=O)n2C | 14.3 |
| COc1ccccc1N1CCN(C(=O)C(CC(C)C)NC(=O)C2CCCCC2)CC1 (centres unmarked) | -16.6 |
| Cc1cccn2c(=O)nc(SCC(=O)N3CCOCC3)nc12 | 9.72 |
| CCOC(=O)c1c(NC(=O)COC(=O)CCOc2ccc(OCC)cc2)sc(C(=O)N(C)C)c1C | -8.87 |
| C#CCNc1c2c(nc3ncnn13)CC(C)CC2 (centres unmarked) | -10.7 |
| CCC1=[N+](CC(=O)c2ccc(Br)cc2)CCn2c(C)ccc21.[Br-] | -6.76 |
| CN(C(=O)c1cc([N+](=O)[O-])ccc1N1CCCC1)C1CCCCC1 | 1.07 |
| Cc1ccc(-c2nn(-c3cc(Cl)ccc3[N+](=O)[O-])c(=O)c3ccccc23)cc1 | -22.1 |
| CC(=O)Nc1ccc(C(=O)N/N=C/c2ccncc2)cc1 | 0.536 |
